These entries were drawn from the full list.
aSyn UTR act = Activators working through SNCA 5'UTR binding (MLPCN); alpha-synuclein 5'UTR reporter, activators screen; 300,000 compounds, 7.1% hits; AID 1814; activity score, % (tested at 7.5 µM), hits read low; in the data active = activity score below about -60%
Numbers without * were called inactive.

SMILES	aSyn UTR act
O=C(NNS(=O)(=O)c1ccccc1[N+](=O)[O-])c1cccc([N+](=O)[O-])c1	-69*
Cc1ccc(CNC(=O)NC2CCCCC2)cc1	-92*
Fc1ccc(NC(=S)Nc2cccc3ccccc23)cc1	-84*
C=CCn1c(SCC(N)=O)nc2scc(-c3ccc(C)o3)c2c1=O	-84*
Cc1[nH]c2ccccc2c1C(=O)CN1C(=O)NC2(CC(C)CC(C)(C)C2)C1=O (stereo unspecified)	57
O=C(c1ccc2ccccc2c1)N1CCN(Cc2ccccc2)CC1	-85*
CCN1CCN(c2cc(C)c3cc(NC(=O)c4cccc(OC)c4)ccc3n2)CC1	-124*
CC(C)c1cc(C(=O)Nc2cc(Cl)ccc2O)no1	-290*
O=[N+]([O-])c1cccnc1NCCc1c[nH]c2ccccc12	-123*
C/C(=N/NC(=O)c1cc2ccccc2cc1O)C1C(=O)c2ccccc2C1=O	-94*
Cc1ccc2cc(/C=N/Nc3nc4ccccc4[nH]3)c(Cl)nc2c1	-111*
Cc1nn(-c2nc3ccccc3[nH]2)c(=O)c2ccccc12	115
CNC(=O)c1sc(-c2ccccc2)nc1C	-78*
COc1ccc(/C=N/NC(=S)Nc2ccccc2)cc1	-72*
O=C(Nc1cc2c(cc1Cl)OCCCO2)c1ccccc1	-151*
CN(C)c1ccc(/C=C/C=C2/SC(=S)N(c3ccccc3)C2=O)cc1	-76*
O=C(O)c1cccc(N/N=C/c2cccs2)c1	96
Cc1ccc(-c2nc3ccccc3[nH]2)cc1NC(=S)NC(=O)c1ccccc1Br	-67*
Nc1[nH]n(-c2ccccc2)c(=O)c1N=Nc1ccccc1	-138*
O=C(NC1CCCCC1)c1ccc(S(=O)(=O)c2ccccc2Cl)c([N+](=O)[O-])c1	-95*
CN(C)/C=C1/C(=O)N(c2ccc([N+](=O)[O-])cc2)N=C1c1ccccc1	-115*
COC(=O)c1ccc(CN2C(=O)NC3(CCC(C)CC3)C2=O)cc1 (stereo unspecified)	-70*
Cc1cccc(C(=O)Nc2nnc(SCC(=O)NC3CC3)s2)c1	-66*
c1csc(-c2csc(-c3cccs3)n2)c1	-104*
CCCCCOC(=O)c1[nH]c2c(c1C)C(=O)C(C(=O)OC)C(C)C2 (stereo unspecified)	-73*
SMILES	aSyn UTR act
COc1ccc2c(C(=O)CN3CCSCC3)c[nH]c2c1	-63*
Cc1cccnc1NC(=S)Nc1ccc(Br)cc1Cl	-174*
CC(C)c1ccc(NC(=O)[C@@H]2CCC(=O)N2C2OC(=O)c3ccccc32)cc1 (stereo partly specified)	-79*
COc1ccc(NC(=O)c2coc3ccccc23)cc1OC	-122*
O=C(Nc1nc2ccsc2c(=O)s1)C1CCC1	-96*
COc1cccc(C(=O)Nc2ccccc2)c1	-122*
Cc1ccsc1/C=N/Nc1nc(Cl)c(Cl)cc1Cl	-162*
Cc1cccc(CSC2=NN3CCCC(=O)N=C3S2)c1	-69*
COc1ccc(/C=N/NC(=O)c2ccoc2C)cc1CN1CCN(c2ccc(F)cc2)CC1	-79*
COc1ccc(NC(=O)Nc2ccc3c(c2)CCC3)cc1	-149*
CCC(=O)Nc1nc2ccccc2n1Cc1ccccc1Cl	72
CCCCc1nnc(NC(=O)C2=COCCO2)s1	-64*
Cc1ccccc1COc1ccc(/C=C(\C#N)C(N)=O)cc1	-105*
Cc1cc(NC(c2ccc(Cl)cc2)c2ccc3cccnc3c2O)no1 (stereo unspecified)	85
Cc1nc(N)sc1N=Nc1ccc(Br)cc1	-254*
COc1ccc(C(=O)Nc2cccc(OC(=O)c3ccco3)c2)cc1	-113*
Cc1ccsc1CCNC(=O)C1CCC(=O)N(CCc2cccc(F)c2)C1 (stereo unspecified)	-102*
COc1ccc(/C=C/C(=O)Nc2cccc(S(=O)(=O)NC3=NCCCCC3)c2)cc1	-67*
CC(=O)Nc1ccc(OS(=O)(=O)c2ccc([N+](=O)[O-])cc2)cc1	-115*
O=C(NC(C(=O)c1ccccc1)n1ccc(=O)[nH]c1=O)c1ccccc1 (stereo unspecified)	-208*
COc1cccc(C(=O)Nc2ccc3c(c2)C(=O)c2ccccc2C3=O)c1	-164*
C=CC(C)(C)c1c(O)c(CC=C(C)C)c(O)c2c(=O)c3ccc(O)c(O)c3oc12	73
COc1nc(NCc2ccco2)nc(NC2CCCCC2)n1	-94*
COc1ccc(S(=O)(=O)N2CCN(c3ccccn3)CC2)cc1[N+](=O)[O-]	45
O=[N+]([O-])c1ccccc1S(=O)(=O)Oc1ccccc1/C=N/n1cnnc1	-79*
SMILES	aSyn UTR act
CC(C)(C)C1CCC(=O)N(CCSc2ccccc2)CC1 (stereo unspecified)	-145*
Cc1cnc(Nc2nc3ccccc3o2)nc1C(=O)Nc1cccc(C(F)(F)F)c1	-67*
O=c1c2c3c(sc2nc2sc(CN4CCCCC4)cn12)CCCC3	-87*
C/C(=N\NC(=O)c1c[nH]c2ccccc12)c1ccccn1	72
O=C(Nc1cccc(NC(=O)c2cc([N+](=O)[O-])ccc2Cl)n1)c1cc([N+](=O)[O-])ccc1Cl	48
Oc1ccccc1N=Nc1nc(-c2ccccc2)c(-c2ccccc2)[nH]1	107
CCN(CC)c1nc(C#N)cc(-c2ccc(OC)cc2)n1	-69*
Cc1cccn2c(=O)c3cc(C(=O)NCC4CCCO4)c(=N)n(CCc4ccccc4)c3nc12 (stereo unspecified)	-101*
CCOc1ccc(NC(=O)NC(=O)N(C)S(=O)(=O)c2ccc(C)cc2)cc1	-82*
C/C(=N\Nc1nncc2ccccc12)c1cccc(OC(F)F)c1	-97*
Nc1c(C(=O)C2CC2)sc2nc3c(cc12)CCC3	-161*
Fc1ccc(Nc2nc(-c3cccnc3)cs2)cc1	-265*
CC(C)S(=O)(=O)c1csc(C(=O)Nc2ccc(F)cc2)c1N	-100*
CN(CC1COc2ccccc2O1)C(=O)c1ccc(N(C)C)cc1 (stereo unspecified)	-62*
Cc1ccc(O)c(-c2cc(-c3ccccc3F)[nH]n2)c1	-115*
CC(C)c1ccc(O)c(NC(=S)NC(=O)c2ccc3c(c2)OCO3)c1	-124*
CCOC(=O)c1ccc(-c2ccc(C=O)o2)cc1	-146*
CCOC(=O)CSc1nc(-c2ccncc2)ccc1C#N	-138*
CCc1ccc(OCc2cnc(Cl)s2)cc1	-78*
Brc1ccccc1-n1nnc(-c2cccnc2)n1	-76*
Cc1cc(C(=O)Nc2ccc3c(c2)OCO3)no1	-107*
Cc1ccccc1NC(=O)c1cc2ccccn2n1	-109*
CC1CN(C(=O)c2ccccc2)C(=Nc2cccc(S(=O)(=O)N(C)C)c2)S1 (stereo unspecified)	41
Cc1ccc(NNc2c(C)nc3ccccc3nc2=O)cc1	-112*
COc1cnc(-c2ccccn2)nc1Oc1ccc(F)cc1F	-118*
SMILES	aSyn UTR act
O=C(Nc1nc(-c2ccccn2)cs1)c1ccc(Cl)s1	68
Cc1cc(N=NC(=O)c2ccccc2O)c2ccccc2c1O	-123*
COc1ccc2cc3cc(C(=O)NCCCN4CCc5ccccc5C4)sc3nc2c1	-198*
Cc1ccccc1Nc1nc(N)nc(CSc2nnnn2C)n1	-109*
Cc1cc(-c2nnc3n2N=C(c2ccc(F)cc2)CS3)n[nH]1	-77*
O=C(/C=C/c1ccccc1)NCCc1ccccc1	-154*
CCOC(=O)c1cnc2cc(-c3ccc(Br)cc3)nn2c1C	-131*
CCOC(=O)c1ccc2nc(NC(C)=O)sc2c1	-126*
CCN(CC)c1ccc(NC(=O)c2cnn(CC)c2)cc1	-95*
O=C(c1c(Cl)nc2sccn12)N(C(=O)c1c(Cl)nc2sccn12)c1ccc(Cl)cn1	-196*
Cc1ccsc1/C=N/NC(=O)c1ccc([N+](=O)[O-])cc1	-88*
O=C(Nc1ccc(F)c(F)c1)c1ccc2c(c1)OCO2	-156*
CCN(CC)C(=O)CSc1ncnc2sc(-c3ccccc3)cc12	-168*
CCS(=O)(=O)Nc1ccc(C2=NN(S(C)(=O)=O)C(c3cccs3)C2)cc1 (stereo unspecified)	-101*

Screening data: PubChem, Broad Institute
